Results filed as inconclusive are left out. A call without a number means that no potency is given here. Active and inactive are the calls of the source. Calls come from the whole dose curve; as a rule, active = well fitted inhibition curve with a large enough effect; inconclusive = small, poorly fitted or top-dose-only effect; inactive = flat fitted curve, though single readings scatter.
Potency is the fitted concentration of half-maximal effect.

Chain of Voltage-gated inwardly rectifying potassium channel KCNH2 (Homo sapiens) (Q12809 whole entry, looked up): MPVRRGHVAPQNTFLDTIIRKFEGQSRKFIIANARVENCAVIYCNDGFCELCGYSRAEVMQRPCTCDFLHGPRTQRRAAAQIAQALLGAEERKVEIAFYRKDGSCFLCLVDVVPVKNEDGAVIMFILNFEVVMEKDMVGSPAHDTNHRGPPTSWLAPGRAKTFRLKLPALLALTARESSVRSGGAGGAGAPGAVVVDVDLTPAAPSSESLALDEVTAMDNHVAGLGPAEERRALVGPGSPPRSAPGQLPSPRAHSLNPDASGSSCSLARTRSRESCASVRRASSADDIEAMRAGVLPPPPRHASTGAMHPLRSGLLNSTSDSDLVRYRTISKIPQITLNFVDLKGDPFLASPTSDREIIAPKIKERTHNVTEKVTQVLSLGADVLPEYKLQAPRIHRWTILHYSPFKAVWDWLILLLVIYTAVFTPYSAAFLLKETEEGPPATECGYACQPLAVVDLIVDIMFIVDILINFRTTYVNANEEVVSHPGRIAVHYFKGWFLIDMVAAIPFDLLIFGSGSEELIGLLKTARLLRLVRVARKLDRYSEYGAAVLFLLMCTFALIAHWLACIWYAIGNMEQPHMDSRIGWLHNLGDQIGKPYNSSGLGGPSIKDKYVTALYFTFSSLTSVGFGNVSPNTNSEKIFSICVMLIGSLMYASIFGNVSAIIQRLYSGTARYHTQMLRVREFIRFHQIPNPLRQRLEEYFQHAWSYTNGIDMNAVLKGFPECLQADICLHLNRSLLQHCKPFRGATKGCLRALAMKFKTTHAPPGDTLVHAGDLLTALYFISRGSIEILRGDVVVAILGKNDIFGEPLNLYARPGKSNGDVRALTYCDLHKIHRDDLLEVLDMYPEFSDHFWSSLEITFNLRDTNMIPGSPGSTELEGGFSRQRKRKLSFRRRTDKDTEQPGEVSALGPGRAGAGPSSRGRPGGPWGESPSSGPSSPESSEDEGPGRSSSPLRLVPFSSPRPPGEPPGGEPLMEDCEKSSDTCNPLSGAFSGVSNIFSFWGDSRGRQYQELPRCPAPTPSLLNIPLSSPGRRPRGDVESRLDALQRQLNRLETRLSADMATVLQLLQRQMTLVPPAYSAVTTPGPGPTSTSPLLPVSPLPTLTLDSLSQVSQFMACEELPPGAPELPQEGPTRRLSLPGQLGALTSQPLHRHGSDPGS

In the test the target is Voltage-gated inwardly rectifying potassium channel KCNH2 (Homo sapiens) (UniProt Q12809). Nature of the test: qHTS Assay for Small Molecule Inhibitors of the Human hERG Channel Activity (AID 588834).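 Note: lower thallium flux fluorescence means stronger hERG block; nearly all actives have a fitted effect of over 50% in size.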 Conditions: U2OS BacMam hERG, FluxOR thallium flux fluorescence; series mostly up to 46.1 µM. Summed up:
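Step 1: BacMam hERG transduction of U2OS, 4 hrs RT. Step 2: overnight 37 °C, plate 2000 cells/well, 4 hr. Step 3: FluxOR load, compound 10 min, stimulate, read fluorescence.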
In general terms: Quantitative high-throughput screening tests each substance at several concentrations.
With `CC(=O)Oc1cc(C(F)(F)F)ccc1C(=O)O`, the Potency result was “inactive”. The entry for `O=C(O)CCC/C=C\C[C@@H]1[C@@H](/C=C/[C@@H](O)COc2cccc(C(F)(F)F)c2)[C@H](O)C[C@@H]1O` is “inactive”; for `CC(C)CCCC(C)NC(C)C` (centres undefined) it is “inactive”.

Take `CCC(C)[C@@H](N)C(=O)O` (some centres undefined): the Potency entry was “inactive”. For the compound `Cc1cccc(C)c1NC(=O)NC1=CCCN1C`, the Potency entry was “inactive”. As to `CC(C)(COP(=O)(O)OP(=O)(O)OC[C@H]1O[C@@H](n2cnc3c(N)ncnc32)[C@H](O)[C@@H]1OP(=O)(O)O)C(O)C(=O)NCCC(=O)NCCS` (some centres undefined), the Potency entry is “inactive”. As to `CC(=O)c1ccc2c(c1)N(CCCN1CCN(CCO)CC1)c1ccccc1S2`, the Potency is 7.08 µM (active).

In the case of `OCCCNc1ccccc1`, the Potency entry is “inactive”. With `O=C(O)/C=C/C(=O)Nc1ccc(S(=O)(=O)Nc2nccs2)cc1`, the Potency result is “inactive”. The figure for `CN1CCc2c(c3ccccc3n2Cc2ccccc2)C1` is 5.01 µM (active); for `CCN(CC)CCOc1ccccc1OC` it is “inactive”; for `CC/C=C\C/C=C\C/C=C\C/C=C\C/C=C\CCCC(=O)O` it is “inactive”. As for `O=C(NNCNNC(=O)c1ccncc1)c1ccncc1`, the Potency entry is “inactive”. The figure for `O=C(CCCN1CCC(C(=O)c2ccc(F)cc2)CC1)c1ccc(F)cc1` is 0.0891 µM (active). The entry for `OC1OC[C@@H](O)[C@H](O)[C@@H]1O` (some centres undefined) is “inactive”. For `O=C1[O][Bi][O]c2ccccc21`, the Potency result was “inactive”.

With `CC(=O)Nc1c(I)c(C(=O)O)c(I)c(N(C)C(C)=O)c1I`, the Potency entry is “inactive”.

With `CCCCCCCCCCCC(=O)OCC(O)CO` (centres undefined), the Potency result is “inactive”. The entry for `O=P(O)(O)OC[C@H]1O[C@](O)(COP(=O)(O)O)[C@@H](O)[C@@H]1O` is “inactive”.

These data come from PubChem BioAssay (NCATS).
